Values without a mark were called inactive.
system: Caenorhabditis elegans dauer (daf-2(e1370)); assay: proportion of mobile C. elegans dauer larvae relative to DMSO control (fraction of DMSO control); higher = more viable, less nematicidal, active = 0.63 or less; extreme values may be limits of the assay; details: 60 µM; 5 days; temperature: 20 °C
Procedure: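 DODA library (846 commercial 1,3,4- and 1,2,4-oxadiazole compounds plus commercial nematicide controls) screened at a single dose of 60 µM (0.6% DMSO) in 96-well plates, two biological replicates. Read-outs: C. elegans N2 L1 survival/reproduction score at day 6, 20 °C (0: 0-10 worms, 1: 11-20, 2: 21-50, 3: >50, 4: overgrown/starved). C. elegans daf-2 dauer, D. dipsaci and M. hapla J2 mobility at day 5, 20 °C, and P. penetrans mobility at day 5, 20 °C, each relative to DMSO controls. M. hapla egg hatching at day 12, 25 °C, relative to the mean of 8 DMSO wells on the same plate.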

`COc1ccc(Cl)cc1-c1noc(-c2ccc(Cl)cc2)n1` and `COc1ccc(-c2noc(-c3ccccc3Cl)n2)cc1` are the same in “proportion of mobile C. elegans dauer larvae” value (“proportion” below): 1 for the first, 1 for the second.

`Cc1ccccc1-c1noc(-c2ccc(F)cc2)n1` and `CCOc1ccc(-c2nc(-c3ccccc3C)no2)cc1` are the same in “proportion” value: 1 for the first, 1 for the second.

`COc1nc(C)ccc1-c1noc(-c2ccc(C(C)(C)C)cc2)n1` and `Cc1ccc(-c2noc(-c3ccc(-n4nncc4C)cc3)n2)cc1` are the same in “proportion” value: 1 for the first, 1 for the second.

`CC(C)(Oc1ccc(Cl)cc1)c1nc(-c2ccncc2)no1` and `Cc1cc(OCc2nc(-c3ccncc3)no2)cc(C)c1Cl` are the same in “proportion” value: 1 for the first, 1 for the second.

`COc1ccccc1-c1nnc(SCC(=O)Nc2ccc(C)cc2)o1` and `Cc1ccc(NC(=O)CSc2nnc(-c3ccccc3)o2)cc1C` are the same in “proportion” value: 1 for the first, 1 for the second.

`COc1ccc(-c2nnc(SCC(=O)Nc3ccc(C)cc3Br)o2)cc1` and `COc1ccc(NC(=O)CSc2nnc(-c3ccc(Br)cc3)o2)cc1` are the same in “proportion” value: 1 for the first, 1 for the second.

`Brc1ccc(-c2noc(COc3ccccc3)n2)cc1` and `Cc1cc(Cl)ccc1OCc1nc(-c2ccccc2)no1` are the same in “proportion” value: 1 for the first, 1 for the second.

`Cc1ccc(-c2noc(-c3ccccc3OCC(N)=O)n2)cc1` and `Fc1ccc(-c2noc(-c3ccc(F)cc3)n2)cc1` are the same in “proportion” value: 1 for the first, 1 for the second.

First: Clc1ccc(OCc2ccccc2)c(-c2nc(-c3cccnc3)no2)c1
Second: Cc1ccc(C)c(-c2nc(-c3cccnc3)no2)c1
The “proportion” value of the first is higher: 1 for the first, 0.727 for the second.

`O=C(NCCc1ccccc1)c1ccccc1-c1nc(-c2ccccc2Cl)no1` and `COc1ccc(-c2noc(-c3ccccc3C(=O)Nc3ccc(NC(C)=O)cc3)n2)cc1` are the same in “proportion” value: 1 for the first, 1 for the second.

`COc1cccc(-c2noc(CSc3ccc(Cl)cc3)n2)c1` and `Cc1cc(Cl)ccc1OCc1nc(-c2ccc(F)cc2)no1` are the same in “proportion” value: 1 for the first, 1 for the second.

`N#Cc1ccc(OCc2nc(-c3ccc(Br)o3)no2)cc1` and `COc1ccc(-c2noc(COc3ccc(Br)c(C)c3)n2)cc1` are the same in “proportion” value: 1 for the first, 1 for the second.

`O=C(CSc1nnc(-c2cccc(Cl)c2)o1)NC1CCCCC1` and `O=C(CSc1nnc(-c2cccc(Br)c2)o1)c1ccc2c(c1)CCCC2` are the same in “proportion” value: 1 for the first, 1 for the second.

`N#Cc1ccc(CSc2nnc(-c3ccncc3)o2)cc1` and `Ic1ccc(CSc2nnc(-c3ccco3)o2)cc1` are the same in “proportion” value: 1 for the first, 1 for the second.

`Cc1cc(C)c(CSc2nnc(-c3ccccc3)o2)c(C)c1` and `COc1ccc(-c2nnc(SCC(=O)OCc3ccccc3)o2)cc1` are the same in “proportion” value: 1 for the first, 1 for the second.

`Cc1cc(Br)ccc1OCc1nc(-c2ccccn2)no1` and `Cc1ccc(OCc2nc(-c3ccccc3Cl)no2)c(C)c1` are the same in “proportion” value: 1 for the first, 1 for the second.

`CCN(CC)C(=O)CSc1nnc(-c2ccc(Br)cc2)o1` and `Cc1ccc(-c2nnc(SCC(=O)Nc3nccs3)o2)cc1` are the same in “proportion” value: 1 for the first, 1 for the second.

`CCn1c(SCc2nc(-c3cccs3)no2)nnc1-c1ccco1` and `CCOc1cc(C#N)ccc1OCc1nc(-c2cccs2)no1` are the same in “proportion” value: 1 for the first, 1 for the second.

`Cc1csc(NC(=O)CSc2nnc(-c3ccccc3Cl)o2)n1` and `COc1ccc(-c2nnc(SCC(=O)Nc3ccccc3C(C)C)o2)cc1` are the same in “proportion” value: 1 for the first, 1 for the second.

With `O=C(CSc1nnc(-c2ccco2)o1)Nc1cccc(C(F)(F)F)c1` the “proportion” value was 1.

In the case of `C=CCOc1ccc(-c2nc(-c3cccnc3)no2)cc1`, the “proportion” value is reported as 0.5 (active).
